The values below come from PubChem BioAssay AID1259336 (Sattelle Laboratory, UCL Respiratory, Division of Medicine, …, 2017).

Molecules are shown by their SMILES. Values without a mark were called inactive. Cut-off read from the data, not from the text of the source: active = log2 fold change growth below about -1.8; inactive = the rest.

The nature of the assay: C. elegans growth inhibition, whole organism, log2 fold change (AID 1259336).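 Note: growth scored by imaging after five days at 20 °C.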 The following applies: anthelmintic screen, stronger effect = lower value.
For the compound `O=C(Cn1ccnc1[N+](=O)[O-])NCc1ccccc1`, the log2 fold change growth is 0.415.

As to `Cn1ccnc1CNCCS(=O)(=O)c1cccc(Nc2ccc(-c3cccc(F)c3)cn2)c1`, the log2 fold change growth is 0.155.

`Cc1cc(OCC(=O)Nc2ccc(C(C)C)cc2)n(C)c(=O)c1C#N`: the log2 fold change growth was 0.363.

Regarding `O=C(Nc1ccc(N2CCNCC2)cc1)c1ccn2ncc(-c3cccc(Cl)c3)c2n1`, the log2 fold change growth is -0.0705.

For the compound `Cc1ccc(S(=O)(=O)Nc2ccc(CN3CCN(C(=O)c4cccc(C#N)c4)CC3)cc2)cc1`, the log2 fold change growth was 0.152.

With `Nc1cccnc1Nc1ccc(Cl)cc1`, the log2 fold change growth is 0.497.

For `Nc1nc2ccc(-c3cncc(Oc4ccc(F)cc4)c3)cc2[nH]1`, the log2 fold change growth is 0.264.

`C[C@]1(COc2ccc(N3CCC(Oc4ccc(OC(F)(F)F)cc4)CC3)cc2)Cn2cc([N+](=O)[O-])nc2O1`: the log2 fold change growth was 0.162.

With `CC[C@H](Sc1nc2ccccc2o1)C(=O)Nc1nccs1`, the log2 fold change growth was -0.397.

As to `O=C(c1n[nH]c2c1CCCC2)N1CCN(Cc2ccc3c(c2)OCO3)CC1`, the log2 fold change growth is 0.387.

Consider `CC1CCCN(C(=O)C(C)Nc2cc(Cl)ccc2N2CCOCC2)C1` (stereo not drawn), for which the log2 fold change growth is 0.538.

Consider `COC(=O)c1c(NC(=O)c2cc3ccccc3oc2=O)sc2c1CCN(Cc1ccccc1)C2`, for which the log2 fold change growth was -0.125.

`CCCS(=O)(=O)N1CCC(CO)(Cc2ccccc2C(F)(F)F)CC1`: the log2 fold change growth was 0.357.

With `COC(=O)c1c(NC(=O)c2c(F)c(F)c(F)c(F)c2F)sc2c1CCCCC2`, the log2 fold change growth is 0.243.

Consider `c1ccc2c(c1)CN(CC1CC1)CC1(CCN(Cc3c[nH]c4cnccc34)CC1)O2`, for which the log2 fold change growth is 0.264.

With `Cc1cc(NC(=O)c2ccc(S(=O)(=O)N(Cc3ccccc3)C(C)C)cc2)no1`, the log2 fold change growth is -0.0868.

For the compound `Cc1cnc(N2CCN[C@@H](Cc3ccccc3)C2)nc1Oc1ccc(-n2ccnc2)cc1`, the log2 fold change growth was 0.245.

Regarding `Nc1ncnc2c1c(-c1cnc3ccccc3c1)nn2CC1CCNCC1`, the log2 fold change growth is 0.195.

Turning to `CN1CCC(NCc2cccc(-c3ccc(S(=O)(=O)NCc4ccccc4)cc3)c2)CC1`, the log2 fold change growth was 0.364.

Turning to `CCCNC(=O)N1CCC2(CC1)CC(=O)c1cc(C)ccc1O2`, the log2 fold change growth is -0.181.

`COc1cccc(NC(=O)c2c(NC(=O)c3cccnc3)sc3c2CCC3)c1`: the log2 fold change growth is -1.12.

Consider `CC(C)(C)OC(=O)N1CCN(c2cc(-c3ccc(Oc4ccccc4)cc3)[nH]n2)CC1`, for which the log2 fold change growth is -0.56.

For the compound `CC[C@H](C)NC(=O)c1ccc(NC(=O)C2(c3ccccc3)CCCC2)cc1`, the log2 fold change growth was 0.546.

With `CCCCc1ccc(NC(=O)Nc2ccc(O[C@H]3CCCC[C@@H]3N(C)c3ccccc3)c(F)c2)cc1`, the log2 fold change growth was -0.0752.

For `FC(F)(F)c1cnc(Sc2nnc(-c3ccncc3)o2)c(Cl)c1`, the log2 fold change growth is -0.0782.

`CCN(CC)S(=O)(=O)c1ccc(Cl)c(C(=O)Nc2ccc3nc(C)sc3c2)c1`: the log2 fold change growth is -1.22.

With `O=C(CN1CCOCC1)Nc1ccc2ncnc(Nc3ccc(OCc4cccc(F)c4)c(Cl)c3)c2c1`, the log2 fold change growth is -0.76.

Regarding `Cc1ccc(-c2nc(CN(Cc3ccccn3)C(C)C)cs2)o1`, the log2 fold change growth was 0.617.

As for `O=C(NC1CC1)c1ccc(N2CCC(Cc3ccccc3)CC2)nc1`, the log2 fold change growth was 0.0189.

For the compound `Nc1nc(N)c2c3c(sc2n1)CN(Cc1ccccc1)CC3`, the log2 fold change growth was 0.456.

For the compound `N#Cc1ccc(-c2ccc(OCC(N)=O)cc2)cc1`, the log2 fold change growth is -0.349.

For `CC(C)(C)n1nc(Cc2ccc(F)c(Cl)c2)c2c(N)ncnc21`, the log2 fold change growth is -1.01.

With `COc1ccc(N(CCc2cccc(C)n2)C(=O)C2CCCCC2)cc1`, the log2 fold change growth was -0.0192.

On to `Cc1cccc(-c2nc(Nc3ccncn3)c3sccc3n2)n1`, for which the log2 fold change growth is 0.438.

In the case of `CN1CCCC1CCO[C@](C)(c1ccccc1)c1ccc(Cl)cc1` (stereo partly drawn), the log2 fold change growth is 0.213.

On to `Clc1ccc(Cl)c(CO[C@H]2CCCC[C@@H]2n2ccnc2)c1`, for which the log2 fold change growth is 0.0539.

Consider `Brc1cncc(-c2cc(NCCCn3ccnc3)nc(-c3ccccc3)n2)c1`, for which the log2 fold change growth is -1.17.

As to `COc1cc(C2=NCCN2)cc2cc(-c3ccc(C4=NCCN4)cc3)oc12`, the log2 fold change growth is 0.303.
